# Measurements from the supplement of paper PMC4840960.
# Structures can show the parent of a compound that is named as a salt. ± gives the standard deviation of the averaged measurements.
# Key:
# [1] = test system: E18 rat cortical neuron-glia co-culture; experiment: fiber score / MBP score (myelination specific beyond OL differentiation) (ratio); higher = more myelination-specific MBP alignment; conditions: treatment time: 8 days (DIV5-DIV13)
# In short: (§1)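 Primary E18 rat cortical co-cultures (papain-dissociated, 20,000 cells/well on poly-d-lysine/laminin 96-well plates) received library compounds at 1 or 5 µM in myelination medium from DIV5 to DIV13. Cells were fixed in 4 % paraformaldehyde and immunostained for MBP and Olig2 with DAPI, and four 10X fields per well in duplicate wells were analysed. The read-out is fiber score (continuous MBP fiber length per Olig2+ nucleus) divided by MBP score (thresholded MBP area × intensity per Olig2+ nucleus).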
# [2] = test system: E18 rat cortical neuron-glia co-culture; experiment: myelination (MBP fiber length per Olig2+ nucleus), % of 1 µM DAPT response (DMSO = 0) (% of DAPT); higher = more myelination, active = 50 or more; conditions: treatment time: 8 days (DIV5-DIV13)
# In short: as §1, with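 “Myelination was continuous straight” for “The read-out is fiber score (continuous”, “nucleus, normalised to 0.1 % DMSO (0) and a 1 µM positive control (100).” for “nucleus) divided by MBP score (thresholded MBP area × intensity per Olig2+ nucleus).”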
Compound,fiber score / MBP score ([1]; 1 µM),fiber score / MBP score ([1]; 5 µM),myelination ([2]; 1 µM),myelination ([2]; 5 µM)
CC1=C(/C=C/C(C)=C/C=C/C(C)=C\C(=O)O)C(C)(C)CCC1 [Isotretinoin],0.294,0.414,-16.1 (inactive),-11.8 (inactive)
Nc1nnc(-c2cccc(Cl)c2Cl)c(N)n1 [Lamotrigine],0.703,0.746,-23.5 (inactive),-15.5 (inactive)
O=C1CC[C@@H](C(=O)N2CSC[C@H]2C(=O)O)N1 [Pidotimod],0.869,0.881,-7.34 (inactive),-4.26 (inactive)
COC(=O)Nc1nc2cc(C(=O)c3ccccc3)ccc2[nH]1 [Mebendazole],0.624,0.207,71.4,-22.3 (inactive)
Cc1sc(N)c(C(=O)c2cccc(C(F)(F)F)c2)c1C,0.681,0.698,-18.7 (inactive),-12 (inactive)
CN1CCC(=C2c3ccccc3C=Cc3ccccc32)CC1 [Cyproheptadine],0.58,0.686,-14.7 (inactive),-1.4 (inactive)
NS(=O)(=O)c1cc(C(=O)O)c(NCc2ccco2)cc1Cl [Furosemide],0.894,0.97,-9.91 (inactive),-6.31 (inactive)
CC(=O)CCCCn1c(=O)c2c(ncn2C)n(C)c1=O [Pentoxifylline],0.817 ± 0.062,0.839 ± 0.17,-4.66 (inactive),-23.8 (inactive)
CC(C)OC(=O)CCC/C=C\C[C@@H]1[C@@H](CC[C@@H](O)CCc2ccccc2)[C@H](O)C[C@@H]1O [Latanoprost],0.955,0.853,-8.13 (inactive),-8.74 (inactive)
COc1ccc2[nH]c([S+]([O-])Cc3ncc(C)c(OC)c3C)nc2c1 (stereo not drawn) [Omeprazole],0.656,0.73,-8.06 (inactive),-4.44 (inactive)
O=C(C1CCCCC1)N1CC(=O)N2CCc3ccccc3C2C1 (stereo not drawn) [Praziquantel],1.03,0.947,7.75 (inactive),-1.87 (inactive)
CCOC(=O)c1ncn2c1CN(C)C(=O)c1cc(F)ccc1-2 [Flumazenil],0.859,0.835,-6.81 (inactive),-19.8 (inactive)
CCc1ccc(CCOc2ccc(CC3SC(=O)NC3=O)cc2)nc1 (stereo not drawn) [Pioglitazone],0.868,0.501,-2.52 (inactive),-17.1 (inactive)
CCN(CC)CC#CCOC(=O)C(O)(c1ccccc1)C1CCCCC1 (stereo not drawn) [Oxybutynin],0.964,0.547,9.59 (inactive),-5.69 (inactive)
CC(C)C[C@H](NC(=O)[C@@H](O)[C@H](N)Cc1ccccc1)C(=O)O [Ubenimex],0.92,1.09,-7.81 (inactive),1.09 (inactive)
CCOC(=O)c1ccc(OC(=O)CCCCCNC(=N)N)cc1 [Gabexate],0.709,0.799,-20.3 (inactive),-14.2 (inactive)
CC1(C)C[C@@H]1C(=O)N/C(=C\CCCCSC[C@H](N)C(=O)O)C(=O)O [Cilastatin],0.833,0.756,-11.5 (inactive),-15.2 (inactive)
O=C1CN2Cc3c(ccc(Cl)c3Cl)N=C2N1 [Anagrelide hydrochloride],0.9,0.706,-1.07 (inactive),-10 (inactive)
CC(N/C(=N\C#N)Nc1ccncc1)C(C)(C)C (stereo not drawn) [Pinacidil],0.981,0.451,2.9 (inactive),-19.7 (inactive)
CCOC(=O)[C@@]1(CCCCCCOc2ccc(Cl)cc2)CO1 [Etomoxir],0.693,0.645,-31 (inactive),-26.2 (inactive)
CCC1(c2ccccc2)C(=O)NCNC1=O [Primidone],0.952,1.03,3.26 (inactive),-3.74 (inactive)
COc1ccccc1OCC(O)CN1CCN(CC(=O)Nc2c(C)cccc2C)CC1 (stereo not drawn) [Ranolazine],0.877,0.697,-13.7 (inactive),-22.5 (inactive)
CN1C(C(=O)Nc2ccccn2)=C(O)c2ccccc2S1(=O)=O [Piroxicam],0.787,1.04,-10.9 (inactive),-8.56 (inactive)
CCOC(=O)OC(C)OC1=C(C(=O)Nc2ccccn2)N(C)S(=O)(=O)c2ccccc21 (stereo not drawn) [Ampiroxicam],0.796,1.01,-15.1 (inactive),-4.42 (inactive)
CC(C(=O)O)c1ccc(CC2CCCC2=O)cc1 (stereo not drawn) [loxoprofen],0.944,0.875,1.34 (inactive),-10.6 (inactive)
CC(=O)SCC(Cc1ccccc1)C(=O)NCC(=O)OCc1ccccc1 (stereo not drawn) [Racecadotril],0.715,0.943,-48.7 (inactive),-8.19 (inactive)

Compound,fiber score / MBP score ([1]; 1 µM),fiber score / MBP score ([1]; 5 µM),myelination ([2]; 1 µM),myelination ([2]; 5 µM)
COc1cc(OC)c(C(=O)CCCN2CCCC2)c(OC)c1 [Buflomedil],0.901,0.768,-13.2 (inactive),-13.3 (inactive)
CC1(C)O[C@@H]2C[C@H]3[C@@H]4CCC5=CC(=O)C=C[C@]5(C)[C@@]4(F)[C@@H](O)C[C@]3(C)[C@]2(C(=O)CO)O1 [Triamcinolone Acetonide],1.37,1.32,5.47 (inactive),19.3 (inactive)
O=C1N(c2ccccc2)c2ccccc2C1(Cc1ccncc1)Cc1ccncc1 [Linopirdine],0.779,0.73,-4.06 (inactive),-12 (inactive)
Cn1ccnc1S [Methimazole],0.372,0.312,-14.3 (inactive),-15.9 (inactive)
CC(C)[N+](C)(CCOC(=O)C1c2ccccc2Oc2ccccc21)C(C)C [Propantheline],0.889,0.949,-4.45 (inactive),3.32 (inactive)
C=CC1=C(C(=O)O)N2C(=O)[C@@H](NC(=O)/C(=N\OCC(=O)O)c3csc(N)n3)[C@H]2SC1 [Cefixime],0.945,1.4,–,28.9 (inactive)
CN(C)[C@@H]1C(O)=C(C(=O)NCN2CCCC2)C(=O)[C@@]2(O)C(O)=C3C(=O)c4c(O)cccc4[C@@](C)(O)[C@H]3C[C@@H]12 [Rolitetracycline],0.779,0.832,-9.77 (inactive),-5.55 (inactive)
C[C@H]1[C@H](OC(=O)CCC(=O)O)O[C@@H]2O[C@@]3(C)CC[C@H]4[C@H](C)CC[C@@H]1[C@@]24OO3 [Artesunate],0.652,1.2,-34.4 (inactive),189
C[C@@H]1C[C@H]2[C@@H]3CCC4=CC(=O)C=C[C@]4(C)[C@@]3(F)[C@@H](O)C[C@]2(C)[C@@]1(O)C(=O)CO [Dexamethazone],0.866,0.845,-1.63 (inactive),-0.917 (inactive)
CC(C)(C)NCC(O)COc1cccc2c1CC(O)C(O)C2 (stereo not drawn) [Nadolol],0.767,0.949,-13.9 (inactive),-7.81 (inactive)
C[C@H](CS)C(=O)N1CCC[C@H]1C(=O)O [Captopril],0.773,0.704,-9.04 (inactive),-9.32 (inactive)
C[C@@](Cc1ccc(O)c(O)c1)(NN)C(=O)O [Carbidopa],0.917,0.776,-3.67 (inactive),-7.64 (inactive)
COc1cc(C[C@@H](CO)[C@H](CO)Cc2ccc(O)c(OC)c2)ccc1O [Secoisolariciresinol],0.879,0.777,-4.03 (inactive),-8.85 (inactive)
NC[C@H]1CC[C@H](C(=O)Oc2ccc(CCC(=O)O)cc2)CC1 [Cetraxate],1.07,0.791,4.64 (inactive),-18.2 (inactive)
CC[C@H](C)C(=O)O[C@H]1C[C@@H](C)C=C2C=C[C@H](C)[C@H](CC[C@@H]3C[C@@H](O)CC(=O)O3)[C@H]21 [Lovastatin],2.07,6.02,-6.08 (inactive),1.23 (inactive)
CC(=O)O[C@]1(C(C)=O)CC[C@H]2[C@@H]3C[C@H](C)C4=CC(=O)CC[C@]4(C)[C@H]3CC[C@@]21C [Medroxyprogesterone acetate],1.1,0.549,0.776 (inactive),-11.3 (inactive)
CC(C(O)c1ccc(O)cc1)N1CCC(Cc2ccccc2)CC1 (stereo not drawn) [Ifenprodil],0.348,0.136,-70.3 (inactive),-83.6 (inactive)
Cc1ccc(N(CC2=NCCN2)c2cccc(O)c2)cc1 [Phentolamine],0.701,0.56,-21.8 (inactive),-26.1 (inactive)
CN(C)CCc1c[nH]c2ccc(C[C@H]3COC(=O)N3)cc12 [Zolmitriptan],0.791,0.785,-9.2 (inactive),-14.6 (inactive)
O=C(NCCO[N+](=O)[O-])c1cccnc1 [Nicorandil],0.852,1.17,-8.12 (inactive),-1.77 (inactive)
Nc1ncnc2c1ncn2[C@@H]1O[C@H](CO)[C@@H](O)[C@@H]1O [Vidarabine],0.8,1.2,-13.9 (inactive),24.3 (inactive)
CC(=O)OCC(=O)[C@@]12OC3(CCCC3)O[C@@H]1C[C@H]1[C@@H]3CCC4=CC(=O)C=C[C@]4(C)[C@@]3(F)[C@@H](O)C[C@@]12C [Amcinonide],0.868,0.784,-11.8 (inactive),-42.6 (inactive)
"O=c1[nH]cnc2c1ncn2[C@H]1CC[C@@H](CO)O1 [2',3'-Dideoxyinosine]",1.07,0.869,-2.19 (inactive),-10.5 (inactive)
CC(C)[C@H]1CC[C@H](C(=O)N[C@H](Cc2ccccc2)C(=O)O)CC1 [Nateglinide],0.796,0.739,-12.6 (inactive),-10.9 (inactive)
COc1cc2nc(N3CCN(C(=O)C4COc5ccccc5O4)CC3)nc(N)c2cc1OC (stereo not drawn) [Doxazosin],0.727,0.531,-45.2 (inactive),-54.3 (inactive)
